Screening data deposited in PubChem BioAssay by National Center for Advancing Translational Sciences (NCATS).
KCNH2 3.1 block = qHTS for Inhibitors of KCHN2 3.1: Mutant qHTS | U2OS KCNH2 3.1, thallium flux FluxOr; stronger effect = lower value | activity change, % (tested at about 1.8 µM) | Potassium voltage-gated channel subfamily H member 2, brain isoform KCNH2 3.1 (human) | 340,000 tested, 0.95% active;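 active means maximum activity change below -70%; inconclusive means maximum activity change from -70% to -50%; inactive means maximum activity change above -50%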;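 further: thallium influx rate constant from kinetic fluorescence after stimulation buffer; on the % scale 0 is the no-effect control and ±100 the full control effect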
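Steps: virus added to U2OS suspension (4 h, RT, dark); medium with 10% FBS added, cells plated, 37 C overnight; FluxOr/Red40 loading buffer 45 min RT; stimulation buffer, 2 min kinetic read; rate constant normalized.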
Chronic BCR inh = qHTS Assay to Find Inhibitors of Chronic Active B-Cell Receptor Signaling; ABC-DLBCL IkBa-CBG/CBR reporter, luminescence ratio, 4 h; Potency, µM (doses to about 46.1 µM), for inactives: at the highest dose activity change, negative = inhibition, most hits filed as inhibitors; 340,000 tested, 0.05% active; AID 493014, 2011; active means well fitted inhibition curve with a large enough effect in the signal ratio, with a control signal flat, not every such curve was filed as active; inconclusive means small, poorly fitted or top-dose-only effect, or effect the other way, or a change in a side signal; the % refers to the signal ratio;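 further: potency means the concentration at half of the fitted maximal effect; plate controls were basal doxycycline-induced cells for no effect and cells given 10 µM MG132 for full effect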
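Cell line TMD8 (human ABC DLBCL), stably expressing tet-inducible CBG68-IkBa fusion and CBR; IMDM/0.5% FBS; cpd up to 46 uM; dox induction, 4 h, 37C/5% CO2; dual luminescence; green/red ratio; MG132 control.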
LDHA block = qHTS assay for inhibitors of human lactate dehydrogenase; L-lactate dehydrogenase A chain (Homo sapiens), P00338; purified LDHA, NADH/diaphorase-resazurin fluorescence; stronger effect = lower value; activity change, % (values are at about 110 or 230 µM); 480,000 tested, 0.15% active; AID 1347041, 2019; in the data active means activity change below about -30%; inconclusive means mostly about -25% to -30%;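 further: plate controls were DMSO wells for no effect and wells without enzyme for full effect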
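Enzyme activity of human lactate dehydrogenase 5 (2 nM; 0.06 mM NADH, 0.2 mM pyruvate, 5 min, RT) is measured via a resazurin/diaphorase fluorescence readout of residual NADH.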
hERG WT inh = qHTS for Inhibitors of KCHN2 3.1: Wildtype qHTS | U2OS, BacMam KCNH2, thallium flux FluxOr; stronger effect = lower value | activity change, % at 1.84 µM | 340,000 tested, 0.37% active;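 active means maximum activity change below -70%; inconclusive means maximum activity change between -70% and -50%; inactive means maximum activity change above -50%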; further: on the % scale 0 is the no-effect control and ±100 the full control effect
Target sequence (Q12809 whole entry, looked up): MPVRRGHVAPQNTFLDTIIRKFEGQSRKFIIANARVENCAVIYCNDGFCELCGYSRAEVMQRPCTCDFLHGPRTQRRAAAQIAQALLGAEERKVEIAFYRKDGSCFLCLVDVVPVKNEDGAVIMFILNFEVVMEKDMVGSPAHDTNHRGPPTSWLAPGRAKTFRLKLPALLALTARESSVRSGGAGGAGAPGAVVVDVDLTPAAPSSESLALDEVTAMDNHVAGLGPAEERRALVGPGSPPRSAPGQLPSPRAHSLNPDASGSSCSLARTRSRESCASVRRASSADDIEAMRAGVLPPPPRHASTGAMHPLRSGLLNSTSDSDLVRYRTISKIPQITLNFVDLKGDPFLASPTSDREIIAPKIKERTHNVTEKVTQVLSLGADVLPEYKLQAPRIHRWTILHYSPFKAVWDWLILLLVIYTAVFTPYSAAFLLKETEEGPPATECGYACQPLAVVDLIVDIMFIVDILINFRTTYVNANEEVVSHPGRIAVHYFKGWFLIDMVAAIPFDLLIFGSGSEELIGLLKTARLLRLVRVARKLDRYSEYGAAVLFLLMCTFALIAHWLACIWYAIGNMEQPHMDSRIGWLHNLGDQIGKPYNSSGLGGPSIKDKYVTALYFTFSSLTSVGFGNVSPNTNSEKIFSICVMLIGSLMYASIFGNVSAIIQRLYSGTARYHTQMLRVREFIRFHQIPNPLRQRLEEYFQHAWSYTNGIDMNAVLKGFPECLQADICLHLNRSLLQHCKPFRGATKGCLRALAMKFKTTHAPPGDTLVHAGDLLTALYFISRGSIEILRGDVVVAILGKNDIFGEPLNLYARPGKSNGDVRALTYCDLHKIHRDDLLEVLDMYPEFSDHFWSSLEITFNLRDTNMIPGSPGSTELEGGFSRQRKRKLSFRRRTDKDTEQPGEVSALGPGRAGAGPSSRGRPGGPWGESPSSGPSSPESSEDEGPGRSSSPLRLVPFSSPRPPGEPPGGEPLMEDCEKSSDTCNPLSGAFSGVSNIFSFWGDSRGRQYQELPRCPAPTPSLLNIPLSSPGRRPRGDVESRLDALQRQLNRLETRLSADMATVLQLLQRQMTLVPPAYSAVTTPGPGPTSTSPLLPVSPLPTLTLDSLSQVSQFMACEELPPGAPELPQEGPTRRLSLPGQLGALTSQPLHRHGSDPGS
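U2OS cells transduced with wild-type KCNH2 virus are loaded with FluxOr dye for 45 min, and thallium flux is measured in kinetic reads before and after stimulation buffer. Rate constants are normalized to DMSO controls.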
ClpP mod = qHTS Assay for Activators of ClpP. AID 651965, 2013. purified B. subtilis ClpP, FRET peptide cleavage, 20 min. Potency, µM (titrated, usually from 57.5 µM), for the others: top-dose activity change, negative = active. 340,000 tested, 1.9% active; active means well fitted falling curve with a large enough effect; inconclusive means small, poorly fitted or top-dose-only effect; inactive means no such curve, though single readings can be large or run the other way; further: potency means the concentration at half of the fitted maximal effect; the source files actives as falling curves though it sought activators and does not explain the sign; nearly all actives have a fitted effect of over 65% in size
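ClpP 10 microg/mL final, pH 8 Tris/KCl buffer with BSA, glycerol, Tween-20; compound pinned in; FRET-FV substrate; RT 20 min; Ex320/Em430; ΔFRET vs ADEP 5.8 microM, DMSO, no enzyme.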
ALOX12 inh = Primary qHTS assay for inhibitors of human arachidonate 12S-lipoxygenase (ALOX12): Round 2; Polyunsaturated fatty acid lipoxygenase ALOX12 (Homo sapiens), P18054; purified 12hLO, xylenol orange hydroperoxide absorbance; Potency, µM (top dose mostly 108 µM), for inactives: top-dose activity change, negative = inhibition, hits mostly inhibitors; 580,000 tested, 1.1% active; AID 1671190, 2021; active means well fitted inhibition curve with a large enough effect; inconclusive means small, poorly fitted or top-dose-only effect, or another doubt; inactive means no such curve, though single readings can be large or run the other way; further: potency means the concentration at half of the fitted maximal effect; on the % scale 0 is the no-effect control and ±100 the full control effect
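Hydroperoxide product was detected by ferrous iron/xylenol orange as the 573 to 405 nm absorbance ratio. Arachidonic acid at 40 uM (final) was turned over for 30 min at room temperature by 150 nM human 12hLO, pH 7.0 Hepes buffer, after 15 min compound preincubation.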
Numbers without * were called inactive; u = inconclusive; x = not tested or not shown. In the library only some 3% were active in any assay of this set; here they are far more common.

SMILES | KCNH2 3.1 block | Chronic BCR inh | LDHA block | hERG WT inh | ClpP mod | ALOX12 inh
Cc1cccc(N=C2NC(=O)/C(=C/C=C/c3ccco3)S2)c1 | 1.5 | 3.5% | 1.9 | -1.6 | -2.8% | 44.7µM*
Cn1cc(/C=N/n2cnc3scc(-c4ccc(Cl)cc4)c3c2=O)c2ccccc21 | -17.6 | 3.55µM* | -3.2 | -7.7 | -14.2% | 0.0%
Cc1nc2c(=O)n(C)c(=O)[nH]c2n1Cc1ccccc1 | 16.3 | 4.7% | -1.0 | -0.2 | 28.2µM* | u
O=C(c1cc(-c2cccc(Cl)c2)on1)N1CCCC1 | -130.9* | -117.2% | -7.7 | -7.0 | x | 3.6%
COc1ccc(C2CC(=O)Nc3nc(N)sc32)cc1OC (stereo not given) | x | x | 101.5 | x | x | u
CN(C)C(CNC(=O)CCc1nc2sc3c(c2c(=O)[nH]1)CCCC3)c1ccccc1 (stereo not given) | 1.3 | -16.4% | -4.5 | -10.8 | 28.2µM* | -0.1%
CC(C)c1ccc(S(=O)(=O)N2CCN(C(=O)c3cncn3-c3ccc(F)cc3)CC2)cc1 | x | x | -18.6 | x | x | 29.1%
O=C(O)/C(=C\c1cccc(F)c1)c1ccc(S(=O)(=O)N2CCCCC2)s1 | 9.7 | u | 0.3 | -39.3 | 170.4% | -25.5%
CCN(CC)CCN(C(=O)/C=C/c1cccs1)c1nc2ccc(C)cc2s1 | -99.1* | -8.6% | -3.8 | -148.2* | -1.6% | -6.0%
CCC(C)/C=C/C1=CC2=C(Cl)C(=O)C3(C)OC(=O)C(C(=O)C(C)C(C)O)C3C2=CO1 (stereo not given) | 3.8 | u | 2.9 | -4.5 | 22.4µM* | u
C=C1CC(C(=O)N/N=C/c2ccc(O)cc2)C1 | -2.1 | u | -3.3 | -0.7 | 11.2µM* | 10.6%
CCCCCC(=O)Nc1ccc2ccccc2c1 | 3.8 | u | 19.8 | 5.9 | -5.6% | 4.5%
Cc1ccc(NC(=S)N/N=C2\CC3CC=CC23)c(C)c1 (stereo not given) | 2.9 | -9.5% | -4.8 | -3.3 | -3.6% | u
Cc1cc(C)n2nc(SCC(=O)N3CCN(c4ccccc4)CC3)nc2n1 | 40.5 | -7.5% | 1.0 | 11.7 | 31.6µM* | u
CS(=O)(=O)c1ccc2nc(NC(=O)c3ccc(Cn4cc(Br)cn4)o3)sc2c1 | -94.8* | -0.9% | -10.2 | -5.7 | -21.9% | 111.7%
O=C(NCCc1cccc2cccnc12)NC1CCN(CC2CCCC2)CC1 | x | x | -8.0 | x | x | 5.2%
CC1(COc2ccccc2)COc2ccc(C(=O)NCCc3ccccn3)cc2N1 (stereo not given) | x | x | x | x | x | 17.8µM*
O=C(NC1CC1)c1sc2cc([N+](=O)[O-])ccc2c1Cl | 2.4 | u | -2.8 | 2.8 | 0.7% | 1.4%
Cc1nc2c(C(=O)NCc3ccc4c(c3)OCO4)cnn2c(C)c1Cc1ccc(F)cc1Cl | -19.4 | -3.5% | -0.5 | -17.1 | 35.5µM* | -3.2%
O=C(NCc1cccnc1)c1nn(-c2ccc(Cl)cc2)nc1CO | x | x | -0.2 | x | 28.2µM* | -10.5%
Cc1c(-c2ccccc2)oc2c(C(=O)N(C)c3ccccc3)cccc2c1=O | x | x | 5.5 | x | x | 52.6%
O=c1[nH]c2ccc(S(=O)(=O)N3CCN(C4CCCCC4)CC3)cc2[nH]c1=O | -7.6 | -1.2% | -1.0 | -11.3 | 28.2µM* | 11.0%
CCOC(=O)c1c(NC(=O)c2ccc(C)cc2)sc2c1CC(C)(C)OC2 | 1.8 | -23.3% | 1.2 | 0.0 | 25.1µM* | -16.7%
Cn1nc(C(F)(F)F)c(C#N)c1N1CCN(c2ccc(F)cc2)CC1 | 9.7 | -3.8% | -4.6 | 8.7 | 14.1µM* | -3.9%
COC(=O)c1ccccc1NC(=S)NC(=O)c1ccccc1 | 36.1 | -12.5% | -3.4 | 7.4 | -17.2% | u
CNC(=O)c1ccc(NC(=O)CN2CCc3cc(OC)c(OC)cc3C2c2ccccc2)cc1 (stereo not given) | x | x | 14.0 | x | x | u
